Measured values as given in ChEMBL document CHEMBL4513216, “Probing the Open Global Health Chemical Diversity Library for Multistage-Active Starting Points for Next-Generation Antimalarials” (ACS Infect Dis, 2020).
About 8,600 (12%) of roughly 69,000 compounds showed an effect of 50% or more. The list comes from a sample in which strong results are over-represented; it also holds similar structures and randomly drawn compounds.

Tested on: Plasmodium berghei
Assay: Screen against P. berghei liver stage (PbLuc), transformed with Luciferase, at 10uM
Assay type: functional, HepG2
Details: tested at 10 uM

Going from `COc1nc2c(cc1C(=O)NCc1nc(CSC)no1)CCC2` to `COc1nc2c(cc1C(=O)NCc1noc(Cc3cccs3)n1)CCC2`, the INHIBITION falls from 43.1% to 24.7%.

First: COc1nc2c(cc1C(=O)NCc1noc(-c3ccco3)n1)CCC2
Second: Nc1nc(N2CCCCC2)ncc1C(=O)NCc1ccc(F)c(Cl)c1
The INHIBITION of the first is higher: 55% for the first, 26.4% for the second.

Compared with `CCCC(N)CNS(=O)(=O)Cc1cccc(C#N)c1` (stereo unspecified), `N#Cc1cccc(CN2CC[C@@H]3[C@@H]2CC(=O)N3Cc2cccnc2)c1` is lower in INHIBITION: 39.3% for the first, 22.7% for the second.

Compared with `O=C(NCCn1ccnc1-c1cc2n(n1)CCCNC2)c1ccncc1`, `O=C(NCCn1ccnc1-c1cc2n(n1)CCNC2)c1ccncc1` is higher in INHIBITION: 32% for the first, 62.4% for the second.

Going from `O=C(NCCn1ccnc1-c1cc2n(n1)CCNC2)c1ccc(F)cc1` to `CCNc1cc2c(nn1)CCN(C(=O)c1ccc(-n3cccn3)nc1)C2`, the INHIBITION falls from 8.08% to -5.26%.

Compared with `O=C(COc1cccc2c1CCC2=O)NCC(F)(F)F`, `O=C(COc1cccc2c1CCC2=O)NCc1ccccc1F` is lower in INHIBITION: 20% for the first, 1.58% for the second.

Going from `O=C(COc1cccc2c1CCC2=O)NCCSc1ccccc1` to `O=C(COc1cccc2c1CCC2=O)NCCOc1ccccc1`, the INHIBITION rises from -66.3% to 41.8%.

Going from `O=C(COc1cccc2c1CCC2=O)NCCc1cccs1` to `O=C(COc1cccc2c1CCC2=O)NCc1ccccc1Cl`, the INHIBITION falls from 63.7% to 50%.

Compared with `Cc1cc(N2CCC(O)(CN(C)C)C2)c2cc3c(cc2n1)OCO3` (stereo unspecified), `Cc1ccc(CN2CCc3c(C(=O)N(C)C)nn(C)c3C2)s1` is higher in INHIBITION: -7.02% for the first, 8.47% for the second.

Compared with `COCC(=O)N1CCCC1c1ccc(C(=O)NCc2ccccc2Cl)s1` (stereo unspecified), `CCNC(=O)C1(Cc2cc(-c3ccccc3)no2)CCCN(C(C)=O)C1` (stereo unspecified) is higher in INHIBITION: -9.66% for the first, 42.5% for the second.

Compared with `COc1ccc(CSc2nnc(N)n2C2CC2)cc1Cl`, `CO[C@@H]1CC[C@@H](NC(=O)CCc2ccc(Cl)cc2)[C@H]1O` is lower in INHIBITION: 46.3% for the first, 5.35% for the second.

Compared with `CCCS(=O)(=O)N1CCC2(CN(c3ccccc3)C(=O)CN2C)C1` (stereo unspecified), `O=C(CCN1CCCO1)N1CCCC(CO)(CCCc2ccccc2)C1` (stereo unspecified) is lower in INHIBITION: 41.2% for the first, -4.56% for the second.

Compared with `Cc1csc2nc3n(c(=O)c12)CCN(C(=O)c1ccncc1)CC3`, `Cc1cc2c(=O)n3c(nc2s1)CCN(C(=O)c1ccncc1)CC3` is lower in INHIBITION: 56.9% for the first, 19.9% for the second.

Compared with `Cc1ccc(C(=O)N2CCc3nc4c(C)csc4c(=O)n3CC2)cn1`, `Cc1csc2c(=O)n3c(nc12)CCN(C(=O)c1cccnc1)CC3` is lower in INHIBITION: 57.5% for the first, 36.4% for the second.

Going from `Cc1csc2nc3n(c(=O)c12)CCN(Cc1ccccn1)CC3` to `Cc1csc2c(=O)n3c(nc12)CCN(C(=O)c1ccccn1)CC3`, the INHIBITION rises from 1.5% to 35.2%.

First: CCC[C@H]1CN(S(C)(=O)=O)C[C@@H]1NC(=O)CCOCC
Second: COCCC(=O)N[C@H]1CN(c2nc(C)c3c(n2)CCCC3)C[C@@H]1C1CC1
The INHIBITION of the first is higher: 27.6% for the first, 20.4% for the second.

Compared with `Cc1noc(C)c1CN1CC2(CCN(Cc3c[nH]cn3)CC2)CC1=O`, `Cc1noc(C)c1CN1CC2(CCCCN2C)CC1=O` (stereo unspecified) is higher in INHIBITION: -27.6% for the first, 39.3% for the second.

Compared with `N#Cc1ccc(CN2CCN(c3ccncc3Cl)CC2=O)cc1`, `N#Cc1ccc(CN2CCN(Cc3ccncc3Cl)CC2=O)cc1` is higher in INHIBITION: 24.5% for the first, 25.7% for the second.

First: Cc1noc(C)c1CN1CC2(CCCCN2c2cncnc2)CC1=O (stereo unspecified)
Second: N#Cc1cccc(CN2CC3(CCCCN3c3cncnc3)CC2=O)c1 (stereo unspecified)
The INHIBITION of the first is higher: 65.9% for the first, 27.5% for the second.

`N#Cc1ccc(CN2CC3(CCCCN3c3cccnc3)CC2=O)cc1` (stereo unspecified) and `N#Cc1cccc(CN2CC3(CCCCN3c3cccnc3)CC2=O)c1` (stereo unspecified) are the same in INHIBITION: 57.1% for the first, 57.1% for the second.

Going from `CCN1CC(COC(=O)c2ccc(N(C)C)cc2F)CC1=O` (stereo unspecified) to `Cc1ccc(C(=O)N2C[C@@H]3CC[C@H]2CN(S(=O)(=O)N(C)C)C3)c(O)c1`, the INHIBITION rises from -56.7% to 24.7%.

Compared with `O=C(c1cccc(Cl)c1)N1CCCC2(CCCNC2)C1` (stereo unspecified), `Cc1c(CN2CC[C@@H](N3CCC(O)CC3)[C@H](O)C2)[nH]c2ccc(Cl)cc12` is higher in INHIBITION: 0.164% for the first, 36.2% for the second.

Compared with `CN(C)C(=O)CN1C[C@H]2CC[C@@H](C1)N(Cc1ccc3nsnc3c1)C2`, `CN1C(=O)[C@@H]2CC[C@H]1CN(C(=O)c1csc(Cc3ccccc3)n1)C2` is higher in INHIBITION: 33.8% for the first, 35.3% for the second.

First: Cc1ncc(C(=O)N2CCOC(C(=O)N3CCCCC3)C2)c(C)n1 (stereo unspecified)
Second: O=C(C1CCC1)N1CCc2onc(Cn3cccn3)c2C1
The INHIBITION of the first is lower: -5.6% for the first, 24.5% for the second.

Compared with `CN(Cc1cccc(O)c1)Cc1cnn(C)c1`, `Cc1cc(NCc2ccc(CS(N)(=O)=O)cc2)nc(C)n1` is higher in INHIBITION: 10% for the first, 11.8% for the second.

Compared with `Cn1cc(-n2cc3nc(N4CCOCC4)[nH]cc-3c2=O)cn1`, `Cc1c(CN2C[C@H](O)[C@@H](N3CCOCC3)C2)[nH]c2ccc(F)cc12` is higher in INHIBITION: -38.7% for the first, 63.1% for the second.

Compared with `NC(=O)c1c(SCCN2CCOCC2)sc2c(O)cc(=O)[nH]c12`, `Cc1c(CN2CCCC(O)C2)[nH]c2ccc(F)cc12` (stereo unspecified) is lower in INHIBITION: 20% for the first, 16.5% for the second.

Compared with `CN(C)S(=O)(=O)N1CCCC1c1cccc(-n2ccnc2)n1` (stereo unspecified), `CCC(CC)NC(=O)c1cccnc1N1CCCC1c1ccccn1` (stereo unspecified) is lower in INHIBITION: 33.7% for the first, 25.3% for the second.

First: COCc1nc2ncc3c(=O)n(-c4cccc(OC)c4)ccc3n2n1
Second: COCc1nc2ncc3c(=O)n(-c4ccc(OC)cc4)ccc3n2n1
The INHIBITION of the first is higher: 16.1% for the first, 15% for the second.

First: COCc1nc2ncc3c(=O)n(-c4ccccc4OC)ccc3n2n1
Second: COc1ccc(CNCC(C)Oc2ccccn2)cc1 (stereo unspecified)
The INHIBITION of the first is higher: 66.9% for the first, -30.8% for the second.

Going from `Cc1n[nH]cc1CNC(C)c1cccc(N2CCCC2=O)c1` (stereo unspecified) to `CCn1nc(C)c2nnn(CC(=O)Nc3cccc(C)c3)c(=O)c21`, the INHIBITION rises from 0.643% to 42.4%.

First: CSCCC1c2nc[nH]c2CCN1Cc1[nH]c2ccc(F)cc2c1C (stereo unspecified)
Second: Cc1c(CN2CCc3[nH]cnc3C2C(=O)O)[nH]c2ccc(F)cc12 (stereo unspecified)
The INHIBITION of the first is higher: 17.9% for the first, 1.56% for the second.

Going from `Cc1c(CN2CCc3[nH]cnc3C2C2CC2)[nH]c2ccc(F)cc12` (stereo unspecified) to `Cc1c(CN2CC[C@@H](N3CCC(O)CC3)[C@H](O)C2)[nH]c2ccc(F)cc12`, the INHIBITION rises from 65.7% to 66.9%.

First: CN1CCN([C@@H]2CCN(Cc3ccc4cc(F)ccc4n3)C[C@H]2O)CC1
Second: Cc1ccc2[nH]c(CN3CC[C@@H](N4CCN(C)CC4)[C@H](O)C3)c(C)c2c1
The INHIBITION of the first is lower: -13.5% for the first, 34% for the second.

Going from `CC(=O)NCC(=O)N1C[C@@H](C)[C@@]2(CCN(c3ccsc3)C2=O)C1` to `Cc1cc(N2C[C@H](NC(=O)C3(C#N)CCOCC3)[C@@H](C(C)C)C2)ccn1`, the INHIBITION rises from 15.9% to 30.7%.

Compared with `c1cncc(CN2CCCn3nnc(CN4CCCCC4)c3C2)c1`, `Cc1ccc(CN2CCc3nnc(CN4CCCC4=O)n3CC2)o1` is lower in INHIBITION: 16.8% for the first, 3.81% for the second.

First: Cn1ncc2c(=O)[nH]c(CN3CCCC3Cc3ccc(F)cc3)nc21 (stereo unspecified)
Second: CCCC(=O)N1CC[C@@H]2[C@H](CC1)N(Cc1cccnc1)CCS2(=O)=O
The INHIBITION of the first is lower: -5.07% for the first, -1.53% for the second.

Compared with `N#Cc1ccc(S(=O)(=O)NC(=O)COc2ccc3c(c2)CCC3)cc1`, `CS(=O)(=O)c1ccc(NC(=O)NC2(c3ccccc3)CCC2)cc1` is higher in INHIBITION: 29.25% for the first, 36.7% for the second.

First: CC1CCN(C(=O)c2occc2COc2cccc(C#N)c2)CC1
Second: C=C(C)CN1CCC(C(=O)c2cc(F)ccc2F)CC1
The INHIBITION of the first is lower: -122% for the first, 5.03% for the second.

Going from `CC(O)(CNC(=O)c1cccnc1-n1cccn1)c1cccs1` (stereo unspecified) to `CC(O)(CNC(=O)c1cccnc1-n1cccn1)c1ccsc1` (stereo unspecified), the INHIBITION rises from 35.4% to 61.1%.

Compared with `CC(O)(CNC(=O)c1cccnc1-n1cccn1)c1ccco1` (stereo unspecified), `CCC(CC)NC(=O)c1cccnc1-n1cccn1` is higher in INHIBITION: 7.39% for the first, 55.9% for the second.

First: CCN(CC)CCCC(C)NC(=O)c1cccnc1-n1cccn1 (stereo unspecified)
Second: Cc1ccc(S(=O)(=O)N2C[C@H]3C[C@H](NC(=O)c4ccccn4)[C@H]3C2)cc1
The INHIBITION of the first is lower: -7.13% for the first, 92.9% for the second.

Compared with `CCn1nccc1CNC(=O)CCC1CCCC1`, `O=C(CC1CCCC1)N[C@H]1CN(Cc2c[nH]cn2)C[C@@H]1C1CC1` is higher in INHIBITION: 13% for the first, 45.2% for the second.

Compared with `c1coc(CN2C[C@@H]3CN(Cc4ccoc4)CCO[C@@H]3C2)c1`, `O=C(c1cccs1)N1CC[C@@H]2CN(C3CCOCC3)CCO[C@@H]2C1` is higher in INHIBITION: 24.6% for the first, 45.7% for the second.

Compared with `COCC1(C(=O)N[C@H]2CN(c3ccnc(C)c3)C[C@@H]2C2CC2)CCC1`, `COCC1(C(=O)N[C@H]2CN(c3noc(C)n3)C[C@@H]2C2CC2)CCC1` is lower in INHIBITION: 51.3% for the first, 2.79% for the second.

First: Cc1nnc(CN2C[C@H](NC(=O)CC3CCCC3)[C@@H](C3CC3)C2)s1
Second: COCC1(C(=O)N[C@H]2CN(c3nnc(C)s3)C[C@@H]2C2CC2)CCC1
The INHIBITION of the first is higher: 64.7% for the first, 64.4% for the second.

Going from `Cc1nc(O)cc(CN2C[C@H](NC(=O)C3CCC3)[C@@H](C3CC3)C2)n1` to `O=C(O)c1cc(N2C[C@H](NC(=O)C3CCOCC3)[C@@H](C3CC3)C2)ccn1`, the INHIBITION falls from 18.9% to 3.68%.

First: CN(C)C[C@H]1OC[C@@H]2CCN(S(=O)(=O)c3cccs3)C[C@@H]21
Second: CNC(=O)[C@H]1C[C@@H]2CN(S(=O)(=O)c3ccc(C)cc3)C[C@@H]2N1C
The INHIBITION of the first is higher: 38.7% for the first, -10.3% for the second.

Going from `CC(CO)NC(=O)Nc1ccc(S(C)(=O)=O)nc1` (stereo unspecified) to `Cc1ccc(S(=O)(=O)N2C[C@H]3C[C@H](NC(=O)c4cscn4)[C@H]3C2)cc1`, the INHIBITION rises from -38.695% to 25.6%.

Going from `Cc1ccc(S(=O)(=O)N2CC[C@@H]3C[C@H](NC(=O)c4ccncc4)[C@@H]32)cc1` to `Cc1ccc(S(=O)(=O)N2CC[C@@H]3C[C@H](NC(=O)c4n[nH]cc4Cl)[C@@H]32)cc1`, the INHIBITION falls from 20.4% to 6.521%.

`Cc1ccc(S(=O)(=O)N2C[C@H]3C[C@H](NC(=O)c4cc[nH]n4)[C@H]3C2)cc1` was tested, and the INHIBITION was 64.1%.
